Out of some 300,000 compounds screened, about 37,000 (12%) were called active. No stated cut-off is given here; in the data, active means max response mostly above about 13% (no sharp cut-off); inactive means mostly below about 14%. Only a selection was taken, and actives are over-represented in it overall.
Assay: Cycloheximide Counterscreen for Small Molecule Inhibitors of Shiga Toxin; further: read at 38.3 µM for the half of the compounds with a filed dose; 0% is about no effect
Conditions: cell reporter, cycloheximide protein synthesis inhibition counterscreen; stronger effect = higher value

Row | SMILES | max response
1 | COc1cccc(N(CC(=O)NC2CCCCCC2)S(=O)(=O)c2ccccc2)c1 | 1.89% (inactive)
2 | O=C(NCCCN1CCOCC1)c1cc2c(s1)CCC2 | 15.4% (active)
3 | Cc1cn(C2C=CC(CO)O2)c(=O)[nH]c1=O (centres undefined) | -1.84% (inactive)
4 | Cc1ccccc1N1CCN(C2CCCN(C(=O)c3cn4c(C)cccc4n3)C2)CC1 (centres undefined) | -1.34% (inactive)
5 | CCOC(=O)c1c(/N=C/C2C(=O)CC(C)(C)CC2=O)sc(C)c1C | -5.69% (inactive)
6 | N/C(=N\OC(=O)/C=C/c1ccccc1)c1ccc(Br)cc1 | 1.02% (inactive)
7 | CC1CC(C)CN(S(=O)(=O)c2cccc3nonc23)C1 (centres undefined) | -1.35% (inactive)
8 | CC(C)Cc1nnc(NC(=O)CN2C(=O)NC3(CCCCC3)C2=O)s1 | -1.99% (inactive)
9 | COc1ccc(CCNC(=O)C(=O)NCC2OCCN2S(=O)(=O)c2ccc(F)cc2)cc1OC (centres undefined) | 1.66% (inactive)
10 | C=CCn1c(C2CC(=O)N(c3ccc(C)cc3)C2)nc2ccccc21 (centres undefined) | -5.17% (inactive)
11 | CC(C)CNc1ncnc2c1cnn2Cc1ccc(Cl)cc1 | -1.18% (inactive)
12 | CCc1ccc(OCC(O)CN2CCN(CCO)CC2)cc1 (centres undefined) | -1.22% (inactive)
13 | CCOC(=O)C1=C(C)OC(N)=C(C#N)C1c1cncc(-c2ccc(F)cc2)c1 (centres undefined) | -4.52% (inactive)
14 | CCCC(=O)Nc1nc2ccc(NC(=O)c3c(F)c(F)c(OC)c(F)c3F)cc2s1 | -1.72% (inactive)
15 | COc1ccc(CCNC(=O)/C(C#N)=C2\N=C(NC(=O)c3cccs3)c3ccccc32)cc1 | -2.25% (inactive)
16 | CN1CCN(c2nc(Nc3ccc(O)cc3)nc3ccccc23)CC1 | -3.27% (inactive)
17 | CCCc1cc(=O)[nH]c(SCC(=O)Nc2sc3c(c2C#N)CCCC3)n1 | -1.28% (inactive)
18 | O=C(/C=C/c1c(F)cccc1Cl)Nc1nn[nH]n1 | -1.57% (inactive)
19 | O=C(COC(=O)/C=C/c1ccc(S(=O)(=O)N2CCCCCC2)cc1)NCc1ccccc1Cl | 0.471% (inactive)
20 | COc1ccc(CNC(=O)C(=O)NCC2OCCN2C(=O)c2ccc(OC)cc2)cc1 (centres undefined) | -1.12% (inactive)
21 | c1csc(-c2nnc(COc3ccc4c(c3)OCO4)o2)c1 | 43% (active)
22 | COc1cc(/C=N/NC(=O)CNC(=O)c2ccncc2)ccc1OC(C)=O | -4.24% (inactive)
23 | COc1cccc(C(=O)NNS(=O)(=O)c2ccc(F)cc2)c1 | 11.3% (inactive)

Row | SMILES | max response
24 | COc1cc(C(C(=O)NC2CCCC2)N(C(=O)c2ccco2)c2ccccc2C(C)=O)cc(OC)c1OC (centres undefined) | 3.6% (inactive)
25 | CC1CCN(CCC(=O)Nc2ccccc2)CC1 | 1.18% (inactive)
26 | CCOc1ccc(CN2CCNC(=O)C2CC(=O)NCCCC2CCCC2)cc1 (centres undefined) | 16.3% (inactive)
27 | Cc1ccc(C)c(N2CCN(S(=O)(=O)c3c(C)[nH]c(C)c3C(=O)N3CCCC3)CC2)c1 | -1.94% (inactive)
28 | O=C(NNC(=O)c1csc(-c2cccnc2)n1)Nc1ccc(Cl)cc1 | 1.7% (inactive)
29 | S=C(c1ccc(-c2ccccc2)o1)N1CCCCC1 | 38.1% (active)
30 | Cn1c(=NC(=O)c2ccc3c(c2)OCCO3)sc2cc(S(C)(=O)=O)ccc21 | 3.13% (inactive)
31 | CCOc1ccc(S(=O)(=O)Nc2ccc(OC)nc2)cc1 | -3.62% (inactive)
32 | CCOC(=O)c1cc(Sc2ccccc2N)cc(C(=O)OCC)n1 | -2.14% (inactive)
33 | COc1cc2c(cc1OC)CN(CC(=O)Nc1ccc(F)cc1)CC2 | -3.51% (inactive)
34 | Cc1cc(C)c(S(=O)(=O)Nc2c(C)n(C)n(-c3ccccc3)c2=O)cc1[N+](=O)[O-] | -2.16% (inactive)
35 | O=C(Oc1ccc([N+](=O)[O-])cc1)c1ccc2ccccc2n1 | 33.2% (active)
36 | CC(=O)c1cccc(NC(=O)COc2ccc(S(=O)(=O)N3CCOCC3)cc2)c1 | 0.879% (inactive)
37 | CCCc1cc(C(=O)Nc2ccc(C(=O)OC)cc2)cs1 | 18.2% (active)
38 | CC(C)(C)C1CCc2c(sc3nc(SCC(N)=O)nc(N)c23)C1 (centres undefined) | 28.1% (active)
39 | O=C(Nc1ccccc1F)c1ccccc1-c1ccccc1 | -1.34% (inactive)
40 | Nc1ccc(Nc2ccccc2)cc1 | -1.73% (inactive)
41 | COc1ccc(CCNc2nc(C)cc(C)n2)cc1OC | -4.51% (inactive)
42 | O=C(Nc1cccc(NC(=O)c2ccccc2[N+](=O)[O-])c1)c1ccccc1Cl | -2.59% (inactive)
43 | CS(=O)(=O)c1ccc2nc(NC(=O)CN3CCCCCC3)sc2c1 | -1.48% (inactive)
44 | CCc1ccc(NC(=O)CN2C(=O)COc3ccc(S(=O)(=O)N4CCCC4)cc32)cc1 | -7.9% (inactive)
45 | Cc1ccc(C(C)C)c(OCCSc2nc3ccccc3n2CC(=O)O)c1 | -3.05% (inactive)
46 | O=C(NC1CC1)c1ccc(-c2ccccc2)cc1 | 42.7% (active)

Row | SMILES | max response
47 | CC(C)NS(=O)(=O)c1ccc(OCC(=O)NC2CCCCCC2)cc1 | 1.29% (inactive)
48 | O=C(CSCc1ccccc1)N1CCc2ccccc21 | 50.5% (active)
49 | COc1ccccc1C(=O)CSc1cccc[n+]1[O-] | 9.7% (inactive)
50 | COc1ccc(CCNC(=O)CCc2cn(C)c3ccccc23)c(OC)c1 | 0.538% (inactive)
51 | COCCN1C(=O)C(=O)/C(=C(/O)c2ccc(S(=O)(=O)N3CCCCC3)cc2)C1c1ccc(OC)c(OC)c1 (centres undefined) | -1.21% (inactive)
52 | Cc1ccc(/C=C2\CCn3c2nc2cc(C(=O)O)ccc2c3=O)c(C)c1 | 8.18% (inactive)
53 | Cc1noc(C)c1C(=O)Nc1ccccn1 | 7.73% (inactive)
54 | CN1CCN(S(=O)(=O)c2cccc(C(=O)N3CCc4ccccc43)c2)CC1 | -1.65% (inactive)
55 | Cc1cc2oc(=O)cc(-c3ccccc3)c2c(C)c1/C=C/c1ccc(F)cc1 | 11.8% (inactive)
56 | COc1ccc(CNC(=O)[C@H](Cc2c[nH]c3ccccc23)NC(C)=O)cc1OC | -3.86% (inactive)
57 | Cc1ccc2c(c1)N(CC(=O)N1CCC(C)CC1)C(=O)c1cccnc1O2 | -1.05% (inactive)
58 | O=C(CSc1ncccn1)NC(=O)NCc1ccccc1 | -1.54% (inactive)
59 | N/C(=N\OC(=O)Cc1ccc([N+](=O)[O-])cc1)c1ccccn1 | 61.5% (active)
60 | COc1cc(CC(=O)N/N=C/c2ccccc2)c([N+](=O)[O-])cc1OC | 16.2% (inactive)
61 | Cc1cccc(NC(=O)c2sc3nc4c(c(-c5ccco5)c3c2N)CCC4)c1 | 20.8% (inactive)
62 | Cc1nc(COc2cccc(Cl)c2)sc1C(=O)/C=C/N(C)C | 40.9% (active)
63 | COc1ccc(CNc2ccc3c(c2)CCC3)cc1OC | 28.7% (active)
64 | Cc1ccc(C)c(N2C(=O)CS/C2=N\NC(=O)c2ccccc2Cl)c1 | -3.78% (inactive)
65 | CCC(=O)Nc1ccc(S(=O)(=O)Nc2c(NC)c3ccccc3oc2=O)cc1 | 11% (inactive)
66 | O=C(NCc1ccc(Cl)cc1)c1cc(=O)nc2sc(-c3ccccc3)nn12 | -4.5% (inactive)
67 | CCC(=O)Nc1nnc(S(=O)(=O)N2CCCc3ccccc32)s1 | 1.29% (inactive)
68 | CCOC(=O)C1CCN(C(=O)Nc2ccc(Cl)cc2)CC1 | 12.6% (inactive)
69 | CCOc1ccc(OCCSc2nc3ccccc3n2CC(=O)O)cc1 | -2.45% (inactive)

Row | SMILES | max response
70 | CCCc1nc2c(c(=O)c3ccccc3n2C)c(=O)n1-c1cc(C)cc(C)c1 | -0.943% (inactive)
71 | COc1ccccc1NC(=O)/C=C/C(N)=O | 9.83% (inactive)
72 | Cc1c2cnn(CC(=O)NCc3ccccn3)c(=O)c2c(C)n1Cc1ccc(Cl)cc1 | -3.5% (inactive)
73 | O=S(=O)(NC1CCCCC1N1CCCCC1)c1ccc(Cl)cc1 (centres undefined) | -6.15% (inactive)
74 | COC(=O)CN1C(=S)N(c2ccccc2)C(=O)C1CC(=O)Nc1ccc(Cl)cc1 (centres undefined) | -2.88% (inactive)
75 | COc1ccc(C2/C=C\CN(Cc3ccco3)C(C)C(=O)N2Cc2ccc(F)cc2)cc1 (centres undefined) | 10.6% (inactive)
76 | CNC(=S)N/N=C/c1cn(Cc2ccc(C)cc2)c2ccccc12 | 3.75% (inactive)
77 | COc1ccc2oc(C(=O)NCc3ccco3)c(C)c2c1 | 31.4% (active)
78 | O=C(Nc1cccn(Cc2ccccc2Cl)c1=O)NC1CCCCC1 | 10.8% (active)
79 | COc1cc(CN2CC(C)CC(C)C2)cc([N+](=O)[O-])c1O (centres undefined) | -0.873% (inactive)
80 | O=C(Oc1ccc(Br)cc1)c1cccnc1 | 7.39% (inactive)
81 | c1ccc(CN2CCC(N=C3NN=C(c4ccc5c(c4)OCCO5)CS3)CC2)cc1 | 32.2% (active)
82 | CCOC(=O)c1c(C)[nH]c(C(=O)NCCN2CCOCC2)c1C | -3.76% (inactive)
83 | CC12CN(NC(=O)c3ccc(Cl)cc3)C3(C#N)CC1CCC23C (centres undefined) | -3.78% (inactive)
84 | CC(NCc1ccccc1OC1CCCC1)c1ccccc1 (centres undefined) | -1.87% (inactive)
85 | COc1ccc(C)cc1N(CC(=O)N1CCCC1)S(=O)(=O)c1ccccc1 | 9.95% (inactive)
86 | CCOC(=O)c1ccccc1C(=O)N1CCOCCOCCOCC1 | -3.37% (inactive)
87 | COc1ccc(-c2csc(Nc3ccc(O)cc3)n2)cc1 | 58.3% (active)
88 | CCSc1nc2sc3c(c2c(=O)n1-c1ccc(C)cc1)CCN(C)C3 | -1.97% (inactive)
89 | Cc1cc2c(s1)c1cnn(Cc3c(F)cccc3Cl)c(=O)c1n2C | 4.69% (inactive)
